Measurements taken from PubChem BioAssay (NCATS).
Where “and” joins values, the source holds several entries; their conditions need not be identical. Equal entries are not always repeated. Records with an inconclusive call do not appear. Calls of active or inactive are those of the source. Calls follow the shape of the dose curve; as a rule, active = well fitted curve in the direction sought with a large enough effect; inconclusive = small, poorly fitted or top-dose-only effect, or another doubt; inactive = no such curve, though single readings can be large; an effect the other way counts as inactive or inconclusive.

How the values were obtained:
[1] = Viability qHTS for spleen associated tyrosine kinase inhibitor (SYKi) naive MV4-11 cells (AID 1963823); also: nearly all actives have a fitted effect of over 40% in size
How it was run: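 SYKi-naive MV4-11 AML cells, 500 per well, were exposed to library compounds for 72 hr at 37 C, 5% CO2. Viability was then read by CellTiter-Glo luminescence after 10 min at room temperature.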

[2] = Quantitative highthroughput screen to assess conditional lethalithy of NOMO1 cells grown in RPMI1640 with untreated serum (RPMI+s) (AID 1963876); also: nearly all actives have a fitted effect of over 35% in size;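 as to Viability: 100% = DMSO wells and 0% = empty wells without cells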
How it was run: (§1)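 Each medium arm—HPLM with 10% dialyzed FBS, or RPMI1640 with 5 mM glucose and 10% untreated or dialyzed FBS—was screened against an 11-point, 3-fold compound titration for 48 h at 37 °C, with CellTiter-Glo luminescence as endpoint.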

[3] = Quantitative highthroughput screen to assess conditional lethalithy of NOMO1 cells grown in RPMI1640 with dialyzed fetal bovine serum (RPMI+ds) (AID 1963877); also: nearly all actives have a fitted effect of over 30% in size;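 as to Viability: series mostly up to about 46 µM; 100% = DMSO control wells and 0% = empty wells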
How it was run: as §1

[4] = Quantitative highthroughput screen to assess conditional lethalithy of NOMO1 cells grown in Human Plasma-Like Medium with dialyzed fetal bovine serum (HPLM+ds) (AID 1963878); also: nearly all actives have a fitted effect of over 35% in size;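 as to Viability: 100% = DMSO wells and 0% = empty wells on each plate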
How it was run: as §1

[5] = Quantitative highthroughput screen to assess conditional lethalithy of P12 Ichikawa cells grown in RPMI1640 with dialyzed fetal bovine serum (RPMI+ds) (AID 1963880); settings: Potency: P12-Ichikawa viability; also: nearly all actives have a fitted effect of over 35% in size;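 as to Viability: 100% = DMSO wells and 0% = empty wells on each plate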
How it was run: as §1

[6] = Quantitative highthroughput screen to assess conditional lethalithy of SEM cells grown in Human Plasma-Like Medium with dialyzed fetal bovine serum (HPLM+ds) (AID 1963882); also: nearly all actives have a fitted effect of over 35% in size; as to Viability: series mostly up to about 46 µM
How it was run: as §1

[7] = Quantitative highthroughput screen to assess conditional lethalithy of SEM cells grown in RPMI1640 with unreated serum (RPMI+s) (AID 1963883); also: nearly all actives have a fitted effect of over 35% in size;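 as to Viability: 100% = DMSO wells and 0% = empty wells without cells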
How it was run: as §1

[8] = Quantitative highthroughput screen to assess conditional lethalithy of SEM cells grown in RPMI1640 with dialyzed fetal bovine serum (RPMI+ds) (AID 1963884); also: nearly all actives have a fitted effect of over 35% in size;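 as to Viability: series mostly up to about 46 µM; 100% = DMSO control wells and 0% = empty wells without cells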
How it was run: as §1

[9] = Cellular viability qHTS for adrenocortical cancer (ACC) cell line SW-13 (AID 1963989); settings: SW-13 ACC cells viability, CellTiter-Glo, 48 h; activity (max response): hits give low values; also: nearly all actives have a fitted effect of over 65% in size;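 as to activity (max response): cells grown in serum-free medium with ITS supplement; % is scaled to controls: 0 for no effect and ±100 for the full control effect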
How it was run: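 SW-13 cells in ITS-supplemented serum-free DMEM were plated overnight, then exposed for 48 h at 37C to compound titrations (up to 46 uM final). Viability was read by CellTiter-Glo luminescence; four-parameter logistic fits gave IC50 and efficacy.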

[10] = Cellular viability qHTS for adrenocortical cancer (ACC) cell line NCI-H295R (AID 1963990); also: nearly all actives have a fitted effect of over 60% in size
How it was run: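 Luminescent ATP read-out (CellTiter-Glo, 20 min RT) after 48 h drug exposure of NCI-H295R cells; a titration up to 46 uM final. Data normalized to doxorubicin (100% inhibition) and DMSO (0%); 4-parameter fit gives IC50, max response.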

[11] = Quantitative highthroughput screen to assess conditional lethalithy of P12 Ichikawa cells grown in RPMI1640 with untreated serum (RPMI+s) (AID 1963881); settings: Potency: viability; also: nearly all actives have a fitted effect of over 35% in size;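 as to Viability: series mostly up to about 46 µM; 100% = DMSO wells and 0% = empty wells without cells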
How it was run: as §1

[12] = Quantitative highthroughput screen to assess conditional lethalithy of P12 Ichikawa cells grown in Human Plasma-Like Medium with dialyzed fetal bovine serum (HPLM+ds) (AID 1963879); settings: Potency: viability; also: nearly all actives have a fitted effect of over 35% in size; as to Viability: series mostly up to about 46 µM
How it was run: as §1
Potency is read from the fitted curve at half-maximal effect.

COc1ccc(-c2oc3c(CC=C(C)C)c(O)cc(O)c3c(=O)c2O)cc1
active: Potency [1] 8.33 µM
inactive: Potency [2] | Potency [3] | Potency [4] | Potency [5] | Potency [6] | Potency [7] | Potency [8] | activity (max response) [9] -11% | Potency [10]

CN1C(=O)C(Cc2c[nH]c3ccccc23)NC1=S (configuration not stated)
inactive: Potency [1] | Potency [2] | Potency [3] | Potency [4] | Potency [5] | Potency [11] | activity (max response) [9] 7.04% | Potency [10]

CCn1c(-c2nonc2N)nc2cnc(Oc3cccc(NC(=O)c4ccc(OCCN5CCOCC5)cc4)c3)cc21
inactive: Potency [4]
active: Potency [1] 517 nM and 934 nM | Potency [2] 5.9 µM | Potency [3] 1.18 µM | Potency [12] 9.35 µM | Potency [6] 13.2 µM

Cc1c(CCOc2ccc(C(=O)O)cc2)c2cc(Cl)ccc2n1C(c1ccccc1)c1ccccc1
inactive: Potency [1] | Potency [2] | Potency [3] | Potency [4] | Potency [5] | Potency [6] | Potency [7] | Potency [8] | activity (max response) [9] -0.782% | Potency [10]
active: Potency [12] 14.8 µM

CC(C)C[C@H](NC(=O)[C@@H](O)[C@H](N)Cc1ccccc1)C(=O)O
inactive: Potency [1] | activity (max response) [9] 9.42% | Potency [10]
active: Potency [3] 20.9 µM

COc1cc(Nc2nc3ccccc3nc2NS(=O)(=O)c2ccc(NC(=O)c3ccc(C)c(OC)c3)cc2)cc(OC)c1
active: Potency [1] 18.6 µM | Potency [3] 7.43 µM | Potency [12] 5.9 µM | Potency [5] 14.8 µM
inactive: Potency [2] | activity (max response) [9] 11.3% | Potency [10]

COc1ccc(S(=O)(=O)Nc2cc(-c3c(O)ccc4ccccc34)c(O)c3ccccc23)cc1
active: Potency [1] 1.18 µM | Potency [4] 20.9 µM | Potency [12] 16.6 µM | Potency [5] 18.7 µM | Potency [11] 20.9 µM | Potency [6] 14.8 µM | Potency [7] 7.43 µM | Potency [8] 14.8 µM | Potency [10] 28.2 µM

Cc1ccccc1C(=O)c1ccc(Nc2ccc(Br)cc2N)cc1Cl
active: Potency [1] 11.8 µM and 13 µM | Potency [3] 20.9 µM | Potency [9] 31.6 µM | Potency [10] 31.6 µM

Cc1ccccc1C(OCCN(C)C)c1ccccc1 (configuration not stated)
inactive: Potency [1] | Potency [2] | Potency [3] | Potency [12] | Potency [5] | Potency [11] | Potency [6] | Potency [7] | Potency [8] | activity (max response) [9] 14.3% | Potency [10]

CCCCc1oc2ccc(NS(C)(=O)=O)cc2c1C(=O)c1ccc(OCCCN(CCCC)CCCC)cc1
active: Potency [1] 6.68 µM and 2.59 µM and 6.61 µM | Potency [2] 1.18 µM | Potency [12] 8.33 µM | Potency [5] 9.35 µM | Potency [11] 8.33 µM | Potency [9] 11.6 µM and 3.98 µM | Potency [10] 4.11 µM and 4.47 µM
